Source: PubChem BioAssay (NCI)
This is part of a sample that, as a whole, favours compounds with a hit. Of some 79,000 tested, about 15% had one in any assay. Cut-off read from the data, not from the text of the source: active = growth inhibition above about 70%; inactive = the rest.

Columns and labels:
[1] = NCI Yeast Anticancer Drug Screen. Data for the rad50 strain (AID 155);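 note: 0% = growth of vehicle-only cultures of the same strain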; settings: S. cerevisiae rad50 strain growth inhibition; at 50.0 µM; active compounds read high
Outline: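 Growth of the mutant yeast was measured after compound exposure and referenced to vehicle-treated cultures.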

[2] = NCI Yeast Anticancer Drug Screen. Data for the mec2-1 strain (AID 157); settings: S. cerevisiae mec2-1 strain, at 50.0 µM, active compounds read high
Outline: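 Vehicle-treated cultures served as reference for growth inhibition of compound-exposed mec2-1 yeast.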

[3] = NCI Yeast Anticancer Drug Screen. Data for the sgs1 mgt1 strain (AID 161);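 note: 0% = growth of cultures given vehicle only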; settings: S. cerevisiae sgs1 mgt1 strain, at 50.0 µM, active compounds read high
Outline: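 Test agents were incubated with a DNA-repair-mutant yeast strain. Growth was then read and compared against vehicle-treated controls.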

[4] = NCI Yeast Anticancer Drug Screen. Data for the cln2 rad14 strain (AID 165);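 note: 0% = growth equal to vehicle treated cultures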; settings: S. cerevisiae cln2 rad14 strain, at 50.0 µM, active compounds read high
Outline: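 Each compound was tested on cln2 rad14 yeast. Inhibition of growth was calculated against vehicle-exposed controls.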

[5] = NCI Yeast Anticancer Drug Screen. Data for the bub3 strain (AID 167); settings: S. cerevisiae bub3 mutant strain, at 50.0 µM, active compounds read high
Outline: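 Whole-cell yeast assay. The mutant strain was incubated with compounds, and growth inhibition was determined by comparison with vehicle-treated cells.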

[6] = NCI Yeast Anticancer Drug Screen. Data for the mlh1 rad18 strain (AID 175); settings: S. cerevisiae mlh1 rad18 strain growth inhibition; at 50.0 µM; active compounds read high
Outline: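 Vehicle-treated cultures served as the reference for growth inhibition in a yeast strain carrying DNA damage repair alterations exposed to each compound.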

Measured: growth inhibition

CC(=O)c1cccc(NC(=O)OCC2CC3C=CC2C3)c1 (stereo not given)
inactive: [1] 25.4% | [2] 27.1% | [3] 45.9% | [4] 4% | [5] 52.8% | [6] 52.3%

N#CC1=C(Nc2ccccc2)CCC1
inactive: [1] 5% | [2] -11.6% | [3] -0.8% | [4] -38.8% | [5] 2.25% | [6] -5.4%

c1ccc2c(c1)c1c(n2CCOCCN2CCCCC2)CCCC1
inactive: [1] 33.9% | [2] 19.9% | [3] 29.3% | [4] 28.1% | [5] 28.4% | [6] 19.8%

O=C1OC(c2ccc(O)c(O)c2)(c2ccc(O)c(O)c2)c2ccccc21
inactive: [1] -27.9% | [2] -24.2% | [3] -27.1% | [4] 5.8% | [5] -21.7% | [6] -32.6%

Oc1cc2oc3cc(O)c(O)cc3c2cc1O
inactive: [1] 7% | [2] 10.4% | [3] 9.85% | [4] 35.4% | [5] 6.1% | [6] 23.9%

CC(C)OC(=O)Nc1cccc(NC(=O)OCCCl)c1
inactive: [1] 7.1% | [2] -3.65% | [3] 9.15% | [4] -9.85% | [5] -8.8% | [6] -7.1%

COC(=O)C(CC(=O)C=[N+]=[N-])NC(=O)C(Cl)Cl (stereo not given)
inactive: [1] -2.4% | [2] -8.9% | [3] -4.7% | [4] -15.9% | [5] 9.3% | [6] -8.95%

FC(F)(F)C(F)(F)C(F)(F)c1nc(C(F)(F)C(F)(F)C(F)(F)F)nc(C(F)(F)C(F)(F)C(F)(F)F)n1
inactive: [1] 22.1% | [2] -1% | [3] 31.5% | [4] 18.6% | [5] 15.1% | [6] 25.6%

Cc1cccc2c1NC(=O)C2=O
inactive: [1] 21.6% | [2] 8.4% | [3] -2.8% | [4] 15.7% | [5] -0.65% | [6] 13.5%

OCCSCc1cc2c(cc1Br)OCO2
inactive: [1] -29.5% | [2] -2% | [3] -11.8% | [4] 19.8% | [5] 12.4% | [6] 2.15%

CC(C)CCCC(C)C1CCC2C3CC=C4CC(O[N+](=O)[O-])CCC4(C)C3CCC12C (stereo not given)
inactive: [1] -24.8% | [2] -6% | [3] -17.1% | [4] -13.8% | [5] -5.15% | [6] 17.9%

CN(C)CCNC(=O)c1cccc2ccc(-c3ccncc3)nc12
inactive: [1] 6.15% | [2] 11% | [3] -20.7% | [4] -3.3% | [5] -19.9% | [6] -27.8%

C=C(COC(C)=O)CC(/C=C(\C)CCC=C(C)C)OC(C)=O (stereo not given)
inactive: [1] -6.25% | [2] -1.15% | [3] 8.9% | [4] -11.5% | [5] -5.25% | [6] 11%

COc1ccc(OC)c(N=Nc2c(C)nc(N)nc2C)c1
inactive: [1] 11.3% | [2] 4.4% | [3] 7.85% | [4] -32.6% | [5] 19.6% | [6] 10.2%

COc1cccc(C2CC(c3cc(OC)c(OC)c(OC)c3)CC(c3cccc(OC)c3)N2)c1 (stereo not given)
inactive: [1] -5.4% | [2] 1.45% | [3] 15.2% | [4] 16.4% | [5] 19.6% | [6] 5.7%

COc1ccc2[nH]c3c(C)c4c(c(C)c3c2c1)CN(C)CC4
inactive: [1] 3.7% | [2] 4.95% | [3] -17.2% | [4] -1.25% | [5] -7.6% | [6] -5.85%

CC(=O)O[C@H]1CSC[C@@H](OC(C)=O)C1[N+](=O)[O-] (stereo not given in full)
inactive: [1] 37.5% | [2] 25.4% | [3] 17.7% | [4] 43.2% | [5] 18.8% | [6] 47.1%

CCCCCCCCCCCCCCCC(=O)OCC1OC(n2cc(F)c(=O)[nH]c2=O)C(NC(=O)N(CCCl)N=O)C(O)C1O (stereo not given)
inactive: [1] -16.1% | [2] -31.8% | [3] -16.6% | [4] -2.1% | [5] -24.4% | [6] -23.1%

O=[N+]([O-])c1ccc(C2=NOC3COC4C=CC=CC4OCC23)cc1 (stereo not given)
inactive: [1] -3.4% | [2] -29.7% | [3] 11.1% | [4] -2.55% | [5] 5.95% | [6] -7.5%

NC1CC1
inactive: [1] -8.4% | [2] -1.1% | [3] -4.6% | [4] -9.95% | [5] 11.6% | [6] -22.9%

CCN(CC)CCCCCCCNc1nccc2ccccc12
inactive: [1] 31.1% | [2] -2.4% | [3] -8.4% | [4] -23.3% | [5] 12.8% | [6] 35.4%

O=C(O)C(NCCNC(C(=O)O)c1ccccc1)c1ccccc1 (stereo not given)
inactive: [1] 24.2% | [2] 6.7% | [3] 19% | [4] 38.6% | [5] 15.2% | [6] 3.4%

CC(=O)C1C(=O)NC(=O)C1=O (stereo not given)
inactive: [1] -2.9% | [2] -23.5% | [3] -14.2% | [4] 0.2% | [5] -18.9% | [6] -18.9%

CCCCNC(=O)/C(=C\c1ccccc1)NC(C)=O
inactive: [1] 50.1% | [2] 12.1% | [3] 0.85% | [4] -8.45% | [5] 10.9% | [6] -14.2%

O=C1C2=Cc3ccccc3OC2(O)Oc2ccccc21 (stereo not given)
inactive: [1] 8.1% | [2] 6.4% | [3] -3.35% | [4] 3.35% | [5] 1.8% | [6] -73.2%

O=C(Nc1ccccc1-c1n[nH]c(=S)[nH]c1=O)C(F)(F)F
inactive: [1] -2.45% | [2] 2.05% | [3] -10.3% | [4] -7.35% | [5] -65.8% | [6] 30.8%

CCCCN(CCCC)CC(O)c1cc(-c2ccc(Cl)c(Cl)c2)nc2c(Cl)cc(Cl)cc12 (stereo not given)
inactive: [1] 28.3% | [2] 31.1% | [3] -15.7% | [4] 11.6% | [5] -15.5% | [6] -11.8%

CC1CCC(C(C)C)C(OC(=O)N/N=C/N(C)C)C1 (stereo not given)
inactive: [1] 1.65% | [2] 17.2% | [3] 4.4% | [4] 20% | [5] -0.95% | [6] 25.1%

COc1cc(C2C(C(=O)O)=C(COC(C)=O)Oc3cc4c(cc32)OCO4)cc(OC)c1OC (stereo not given)
inactive: [1] -9.9% | [2] -15.4% | [3] -25.4% | [4] -19.2% | [5] -4.1% | [6] -8.6%

Cn1ccc2c([N+](=O)[O-])cccc2c1=O
inactive: [1] 4.1% | [2] 2% | [3] 2.55% | [4] -45.9% | [5] -25.4% | [6] 4.35%

O=C1CSCN1N1CSCC1=O
inactive: [1] -5.85% | [2] 3.1% | [3] 7.85% | [4] -4.35% | [5] 8.95% | [6] 18.8%

c1ccc(Nc2nnc(Nc3ccccc3)s2)cc1
inactive: [1] -6.15% | [2] 21.6% | [3] 53% | [4] -21.2% | [5] 3.9% | [6] -21.1%

CNC(=S)NC(=S)N(C)C
inactive: [1] -1.15% | [2] -29.9% | [3] 35.2% | [4] -25.8% | [5] -35.2% | [6] 35.9%

C[N+]1(C)C2C=CCC1CSC2 (stereo not given)
inactive: [1] 4.55% | [2] 0.15% | [3] -3.8% | [4] 3.65% | [5] 2.75% | [6] 12.8%

CCC(c1ccc(OC)cc1)C(C(C)=O)c1ccc(OC)cc1 (stereo not given)
inactive: [1] -5.55% | [2] -13% | [3] -4.1% | [4] -22.9% | [5] 25.6% | [6] -5.85%

NC(=O)C(F)(F)c1ccccc1
inactive: [1] 2.3% | [2] -12.8% | [3] 14.8% | [4] 10.1% | [5] 21.4% | [6] 9.8%

Cn1ncc2c(=O)[nH]c(-c3ccccc3)nc21
inactive: [1] -0.75% | [2] -8.35% | [3] -5.9% | [4] 3.55% | [5] -3.05% | [6] -6.3%

C=CCOc1cc2c(cc1C(C)c1ccc(OCC)cc1)OCO2 (stereo not given)
inactive: [1] 51.6% | [2] 14.8% | [3] -14.6% | [4] -19.4% | [5] -10.8% | [6] -32.3%

O=C(/C=C/c1ccncc1)c1ccccc1
inactive: [1] 0.4% | [2] -9.3% | [3] -1.85% | [4] 11.9% | [5] -12.9% | [6] 1.75%

COc1cccc2c1C(c1ccc3ccccc3c1)OC2=O (stereo not given)
inactive: [1] -22.2% | [2] -11.4% | [3] -27.6% | [4] 12.8% | [5] -25.4% | [6] -15.5%
